“And” between values parts separate entries of the source, which are not always exact repeats. Equal entries are not always repeated. Compounds without any hit were thinned out: in the full panel of roughly 83,000, 20% have a hit.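 Values shown are percent growth following 48 h exposure of cells in 96-well plates to a single concentration of compound; below 10 was considered active.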 The source made the active and inactive calls.
Legend:
Experiment in all cases: NCI-60 one-dose screen, 48 h (100 = growth as untreated, 0 = no growth, -100 = all killed)
[1] = tested on: MOLT-4 leukemia; conditions: 10 µM
[2] = tested on: SR leukemia; conditions: 10 µM
[3] = tested on: RPMI-8226 leukemia; conditions: 10 µM
[4] = tested on: OVCAR-5 ovarian; conditions: 10 µM
[5] = tested on: OVCAR-4 ovarian; conditions: 10 µM
[6] = tested on: SK-OV-3 ovarian; conditions: 10 µM
[7] = tested on: IGROV1 ovarian; conditions: 10 µM
[8] = tested on: OVCAR-3 ovarian; conditions: 10 µM
[9] = tested on: HS 578T breast; conditions: 10 µM
[10] = tested on: NCI/ADR-RES ovarian; conditions: 10 µM
[11] = tested on: MDA-MB-435 melanoma; conditions: 10 µM
[12] = tested on: SW-620 colon; conditions: 10 µM
[13] = tested on: MCF7 breast
[14] = tested on: HCT-116 colon; conditions: 10 µM
[15] = tested on: HCC-2998 colon; conditions: 10 µM
[16] = tested on: KM12 colon; conditions: 10 µM
[17] = tested on: T-47D breast; conditions: 10 µM
[18] = tested on: OVCAR-8 ovarian; conditions: 10 µM
[19] = tested on: BT-549 breast; conditions: 10 µM

Measured: growth

CC(C)C1(NC(=O)C2CC3c4cccc5[nH]cc(c45)CC3N(C)C2)OC2(O)C3CCCN3C(=O)C(Cc3ccccc3)N2C1=O (configuration not stated)
inactive: [1] 65.8% | [2] 87.8% | [3] 108% | [4] 72.2% | [5] 70.9% | [6] 116% | [7] 108% | [8] 116% | [9] 99.5% | [10] 102% | [11] 102% | [12] 103% | [13]; 10 µM unless noted 95.8% | [14] 95.8% | [15] 105% | [16] 106%

C=C1C(=O)O[C@@H]2C[C@@H](C)[C@@H]3C=CC(=O)[C@@]3(C)[C@@H](O)[C@H]12
active: [1] -48.5% | [2] -11.7% | [3] -52.3% | [4] 5.71% | [5] -36.6% | [7] -90.5% | [8] -100% | [17] -58.1% | [11] -88.2% | [12] -30.5% | [14] -93.5% | [15] -97.7% | [16] -84.3%
inactive: [6] 11.5% | [9] 18.2% | [10] 12.9%

CC1CCC2(OC1)OC1C(O)C3C4CCC5CC(OC6OC(CO)C(OC7OC(CO)C(O)C(OC8OCC(O)C(O)C8O)C7OC7OC(CO)C(O)C(OC8OC(CO)C(O)C(O)C8O)C7O)C(O)C6O)C(O)CC5(C)C4CCC3(C)C1C2C (configuration not stated)
inactive: [1] 28.8% | [17] 50.1% | [11] 47.5% | [12] 51.2% | [16] 34.2%
active: [2] 9.36% | [3] -47.1% | [4] -62.6% | [5] -66.7% | [6] -35.8% | [7] -47.7% | [8] -83.1% | [10] -59.4% | [13]; 10 µM -34% | [13]; 100 µM -84.7% and -85.4% | [14] -72%

S=C=NCCc1ccccc1
active: [2] 6.81% | [3] -18.9%
inactive: [1] 53.4% | [4] 33.2% | [5] 69.5% | [6] 122% | [7] 44.1% | [8] 72% | [10] 21.4% | [11] 66.4% | [12] 56% | [13]; 10 µM unless noted 20.3% | [14] 27.1% | [16] 41.9%

O=[N+]([O-])c1ccc(N(CCO)CCO)c2c1no[n+]2[O-]
inactive: [4] 18.5% | [10] 18.3%
active: [1] -24.4% | [3] -53.7% | [18] 2.5% | [5] -25.8% | [6] -35.8% | [8] -65.9% | [9] -30.8% | [19] -61.3% | [11] 2.88% | [12] 0.768% | [14] -68.3% | [15] -46.9% | [16] -40.1%

C[C@H]1CC[C@@]2(NC1)O[C@H]1C[C@H]3[C@@H]4CC[C@H]5C[C@@H](O)CC[C@]5(C)[C@H]4CC[C@]3(C)[C@H]1[C@@H]2C
inactive: [13]; 10 µM unless noted 29.5% [100 µM] and 25.5% [100 µM]

COC(=O)C1C(O)C(C)C(O)C(C)/C=C\C=C(C)C(=O)Nc2c(C)c(OC(C)=O)c3c(c2O)C(=O)C(C)=C2OCOC(=C23)C(C)=CC(C)(O)C(O)C(C)C1O (configuration not stated)
inactive: [1] 51.9% | [2] 49.3% | [3] 95.3% | [4] 77% | [5] 79.4% | [6] 108% | [7] 58.7% | [8] 105% | [9] 81.7% | [10] 105% | [17] 100% | [19] 121% | [11] 100% | [12] 94.2% | [13]; 10 µM unless noted 93.6% | [14] 99.9% | [15] 91.6% | [16] 102%

O=[N+]([O-])c1cc[n+]([O-])c2ccccc12
inactive: [9] 18.7%
active: [1] 3.5% | [3] -7.21% | [18] -31.1% | [4] -13.7% | [5] -99.6% | [6] -18.4% | [7] -24.3% | [8] 4.56% | [10] -55.1% | [19] -65.9% | [11] -70.7% | [12] -69.3% | [13]; 10 µM unless noted -16.7% | [14] -71.2% | [15] -94.5% | [16] -89.5%

CC12OOC(c3ccccc31)c1c2ccc2ccccc12 (configuration not stated)
active: [1] -58.3% | [2] -18.8% | [3] -33.8% | [5] -57.7% | [8] -92.4% | [17] -28.8% | [12] -52.1% | [14] -94.5% | [15] -91.7% | [16] -53.1%
inactive: [4] 66.1% | [6] 95.8% | [9] 91.6% | [10] 50.3% | [11] 46.2% | [13]; 10 µM unless noted 48.5%

COC12C(COC(N)=O)C3=C(C(=O)C(C)=C(N)C3=O)N1CC1C2N1C (configuration not stated)
inactive: [3] 51.7% | [4] 67.5% | [5] 70.5% | [6] 54.7% | [7] 24.4% | [8] 79.2% | [9] 67.1% | [10] 66.9% | [17] 52.8% | [19] 60% | [11] 68.6% | [12] 36.8% | [14] 44.3% | [16] 64.2%
active: [1] 7.02% | [2] 4.38% | [15] -4.28%

NNc1ccccc1
inactive: [1] 73.1% | [2] 53% | [18] 100% | [4] 90.2% | [5] 102% | [6] 99.6% | [7] 88.4% | [8] 97.7% | [9] 109% | [10] 83.1% | [17] 53.9% | [11] 88.6% | [12] 64.5% | [14] 78.4% | [15] 104% | [16] 64.7%

Source: PubChem BioAssay (NCI)
